Activity calls are given as the source filed them. Rule for the calls: active = hit-call score of the fitted dose curve at least 0.9, where 1 is the maximum; inactive = score below 0.9.

For the test, the target named is human Adrenoceptor beta1 Antagonism, ADRB1 (gene 153) (UniProt P08588). As to the kind of experiment: ERF_TW_GPCR_hADRB1: Eurofins (ERF) G Protein-Coupled Receptor (GPCR) Radioligand Binding LeadHunter Assay for human Adrenoceptor beta1 Antagonism. The protocol: ERF_TW_GPCR_hADRB1 is a biochemical, single-readout assay that uses extracted gene-proteins in a cell-free assay. Measurements were taken 2 hour after chemical dosing in a 96-well plate. See beta1 Human Adrenoceptor GPCR Binding (Antagonist Radioligand) Assay, Panlabs.ERF_TW_GPCR_hADRB1 is an assay component calculated from the ERF_TW_GPCR_hADRB1 assay. It is designed to measure radioligand binding using a type of binding reporter as detected by scintillation counting with radiometry technology.Data from the assay component ERF_TW_GPCR_hADRB1 was analyzed at the assay endpoint, ERF_TW_GPCR_hADRB1, in the positive analysis fitting direction relative to DMSO as the negative control and baseline of activity. Using a type of binding reporter, loss-of-signal activity can be used to understand changes in radioligand binding as they relate to gene ADRB1. To generalize the intended target to other relatable targets, this assay endpoint is annotated to the gpcr intended target family, where the subfamily is adrenoceptor.
human Adrenoceptor beta1 Antagonism, ADRB1 (gene 153), sequence (P08588 whole entry, looked up): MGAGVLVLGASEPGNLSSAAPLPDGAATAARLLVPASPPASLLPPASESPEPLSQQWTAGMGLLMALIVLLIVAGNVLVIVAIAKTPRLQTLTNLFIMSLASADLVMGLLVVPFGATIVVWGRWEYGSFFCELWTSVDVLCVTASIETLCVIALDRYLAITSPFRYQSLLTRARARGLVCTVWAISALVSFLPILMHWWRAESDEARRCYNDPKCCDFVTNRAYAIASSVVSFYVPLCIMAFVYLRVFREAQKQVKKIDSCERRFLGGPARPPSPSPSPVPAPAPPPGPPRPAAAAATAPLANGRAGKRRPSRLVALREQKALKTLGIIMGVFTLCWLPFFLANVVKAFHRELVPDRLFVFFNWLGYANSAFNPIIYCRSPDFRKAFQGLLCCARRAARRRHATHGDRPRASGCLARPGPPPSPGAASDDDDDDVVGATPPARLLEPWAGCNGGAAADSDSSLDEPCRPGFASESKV
Human recombinant adrenergic beta1 receptors expressed in HEK 293 cells are used in modified Tris-HCl buffer pH 7.4. A 25 ug aliquot is incubated with 0.03 nM [125I]Cyanopindolol for 120 minutes at 25C. […] Receptors are filtered and washed, the filters are then counted to determine [125I]Cyanopindolol specifically bound. […]
A word on the AC50: it is the midpoint of the concentration-response curve, whichever way the signal moves. Take `O=C(/C=C/c1ccc(O)cc1)CC(=O)/C=C/c1ccc(O)cc1`: the AC50 was 1130 nM (active).

Values taken from PubChem BioAssay AID2284145 (EPA ToxCast).
